Laboratory results from PubChem BioAssay (NCATS).
Results filed as inconclusive are left out. The source made the active and inactive calls. Calls come from the whole dose curve; as a rule, active = well fitted inhibition curve with a large enough effect; inconclusive = small, poorly fitted or top-dose-only effect; inactive = flat fitted curve, though single readings scatter.

Key:
[1] = tested on: AA1029; assay: qHTS profiling for inhibitors of Plasmodium falciparum proliferation (AID 504749); note: nearly all actives have a fitted effect of over 60% in size; details: P. falciparum in erythrocytes, SYBR Green DNA, 72 h; series mostly up to 12.8 µM
Procedure, shortened: (§1)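 Each compound contacts P. falciparum-infected red blood cells for 72 h at 37 C; lysis buffer (Tris, EDTA, saponin, Triton X, SYBR Green I) is added and fluorescence measured next morning; values normalized to controls.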

[2] = tested on: ATS189; assay: as above; details: P. falciparum in erythrocytes, SYBR Green DNA, 72 h; series mostly up to 12.8 µM
Procedure, shortened: as §1

[3] = tested on: CP194; assay: as above; details: P. falciparum in erythrocytes, SYBR Green DNA, 72 h; series mostly up to 12.8 µM
Procedure, shortened: as §1

[4] = tested on: CP211; assay: as above; details: P. falciparum in erythrocytes, SYBR Green DNA, 72 h; series mostly up to 12.8 µM
Procedure, shortened: as §1

[5] = tested on: CP237; assay: as above; details: P. falciparum in erythrocytes, SYBR Green DNA, 72 h; series mostly up to 12.8 µM
Procedure, shortened: as §1

[6] = tested on: CP265; assay: as above; details: P. falciparum in erythrocytes, SYBR Green DNA, 72 h; series mostly up to 12.8 µM
Procedure, shortened: as §1

[7] = tested on: CP268; assay: as above; details: P. falciparum in erythrocytes, SYBR Green DNA, 72 h; series mostly up to 12.8 µM
Procedure, shortened: as §1

[8] = tested on: CP269; assay: as above; details: P. falciparum in erythrocytes, SYBR Green DNA, 72 h; series mostly up to 12.8 µM
Procedure, shortened: as §1

[9] = tested on: CP286; assay: as above; details: P. falciparum in erythrocytes, SYBR Green DNA, 72 h; series mostly up to 12.8 µM
Procedure, shortened: as §1

[10] = tested on: CP297; assay: as above; details: P. falciparum in erythrocytes, SYBR Green DNA, 72 h; series mostly up to 12.8 µM
Procedure, shortened: as §1

[11] = tested on: DIV14; assay: as above; details: P. falciparum in erythrocytes, SYBR Green DNA, 72 h; series mostly up to 12.8 µM
Procedure, shortened: as §1

[12] = tested on: DIV17; assay: as above; details: P. falciparum in erythrocytes, SYBR Green DNA, 72 h; series mostly up to 12.8 µM
Procedure, shortened: as §1

[13] = tested on: DIV30; assay: as above; details: P. falciparum in erythrocytes, SYBR Green DNA, 72 h; series mostly up to 12.8 µM
Procedure, shortened: as §1

[14] = tested on: Dd2; assay: as above; details: P. falciparum in erythrocytes, SYBR Green DNA, 72 h; series mostly up to 12.8 µM
Procedure, shortened: as §1

[15] = tested on: ECU; assay: as above; details: P. falciparum in erythrocytes, SYBR Green DNA, 72 h; series mostly up to 12.8 µM
Procedure, shortened: as §1

[16] = tested on: P93_24; assay: as above; details: P. falciparum in erythrocytes, SYBR Green DNA, 72 h; series mostly up to 12.8 µM
Procedure, shortened: as §1

[17] = tested on: PAD; assay: as above; details: P. falciparum in erythrocytes, SYBR Green DNA, 72 h; series mostly up to 12.8 µM
Procedure, shortened: as §1

[18] = tested on: PC15; assay: as above; details: P. falciparum in erythrocytes, SYBR Green DNA, 72 h; series mostly up to 12.8 µM
Procedure, shortened: as §1

[19] = tested on: TAB165; assay: as above; details: P. falciparum in erythrocytes, SYBR Green DNA, 72 h; series mostly up to 12.8 µM
Procedure, shortened: as §1

[20] = target: Luciferin 4-monooxygenase (Photinus pyralis) (UniProt P08659); assay: Biochemical firefly luciferase enzyme assay for NPC (AID 624030);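 note: purified P. pyralis luciferase at 10 nM with luciferin and ATP substrate; nearly all actives have a fitted effect of over 70% in size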
Procedure, shortened: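 Purified P. pyralis luciferase at 10 nM in 50 mM Tris Acetate (final), luminescence read within 5 minutes of enzyme addition to compounds. Activity normalised to PTC124 versus DMSO; concentration-response curves classed by r2, magnitude and activity.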

Measured: Potency

Sequence of Luciferin 4-monooxygenase (Photinus pyralis) (P08659 whole entry, looked up): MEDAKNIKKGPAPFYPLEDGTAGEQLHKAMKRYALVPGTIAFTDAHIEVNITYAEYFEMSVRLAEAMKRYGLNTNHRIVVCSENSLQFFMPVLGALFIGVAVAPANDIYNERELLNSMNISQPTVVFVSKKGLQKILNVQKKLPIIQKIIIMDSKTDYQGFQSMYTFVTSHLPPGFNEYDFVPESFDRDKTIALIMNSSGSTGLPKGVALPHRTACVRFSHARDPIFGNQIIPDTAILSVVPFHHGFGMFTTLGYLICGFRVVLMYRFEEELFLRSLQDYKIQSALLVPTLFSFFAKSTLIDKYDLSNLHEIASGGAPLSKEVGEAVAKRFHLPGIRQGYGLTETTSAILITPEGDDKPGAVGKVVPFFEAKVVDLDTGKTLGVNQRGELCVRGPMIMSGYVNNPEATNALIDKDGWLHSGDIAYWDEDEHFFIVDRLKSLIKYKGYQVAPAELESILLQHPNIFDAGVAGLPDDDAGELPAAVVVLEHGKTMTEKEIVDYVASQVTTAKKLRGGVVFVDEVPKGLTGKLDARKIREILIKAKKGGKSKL

CCc1c(C)[nH]c2c1C(=O)[C@H](CN1CCOCC1)CC2
not listed: [20]
inactive: all other assays above

CS(=O)(=O)c1ccc([C@H](O)[C@H](CO)NC(=O)C(Cl)Cl)cc1
inactive: [2] | [6] | [11] | [12] | [13] | [17] | [18]

C[C@H](Oc1ccccc1)C(=O)N[C@@H]1C(=O)N2[C@@H]1SC(C)(C)[C@@H]2C(=O)O
inactive: all assays above

C#C[C@]1(O)CC[C@@H]2[C@H]3CCC4=CCCC[C@@H]4[C@@H]3CC[C@@]21C
inactive: all assays above
